Where “and” joins values, the source holds several entries; their conditions need not be identical. Equal entries are not always repeated. Compounds without any hit were thinned out: in the full panel of roughly 83,000, 20% have a hit.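 Cell lines were cultured in 96-well plates, exposed to a single compound concentration, and assessed for percent growth 48 hours later.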 A number with no mark means an inactive call. Calls of active or inactive are those of the source. Rule for the calls: active = growth percent below 10; inactive = the rest.
Tested on: HL-60(TB) leukemia
Assay: NCI-60 one-dose screen, 48 h (100 = growth as untreated, 0 = no growth, -100 = all killed)
Details: 10 µM unless noted

Row | Compound | growth
1 | O=C(c1ccccc1)c1ccc2nc(-c3ccccc3Br)[nH]c2c1 | -52.4% (active)
2 | Clc1ccc2c(N/N=C/c3c[nH]c4ccc(Br)cc34)ccnc2c1 | -74.7% (active)
3 | CC(=O)c1cc(C(=O)c2ccccc2)n2c1ccc1ccccc12 | 94.7%
4 | S=C(NCCc1ccccc1)Nc1ccc(OCc2nc3ccccc3[nH]2)cc1 | 100%
5 | COc1cccc(C(=O)CSc2nc(-c3ccc(OCc4ccccc4)c(OC)c3)c(C#N)c(=O)[nH]2)c1 | 97.2%
6 | COc1ccc2c(c1)c(-c1cc(N)n3nc(-c4cn(C)c5ccccc45)cc3n1)cn2C | -33.1% (active)
7 | CN(C)c1nc(NCCNS(=O)(=O)c2ccc(C(=O)/C=C/c3ccccc3)cc2)nc(Nc2ccc(F)cc2)n1 | 14%
8 | COc1ccccc1[C@H]1C(C(=O)c2ccc(Cl)cc2)C2(N[C@@H]1c1ccccc1)C(=O)Nc1ccccc12 (some centres undefined) | -29.6% (active)
9 | O=C1c2cccc3c(N4CCN(c5ccccc5)CC4)ccc(c23)C(=O)N1c1cccc(-c2nn(-c3ccccc3)cc2-c2nc3ccccc3s2)c1 | 98.5%
10 | CNC(=O)c1cccc(NC(=O)c2ccc3c(c2)nnn3/C(C#N)=C/c2ccccn2)c1 | -14.7% (active)
11 | Cc1cc(=O)oc2cc(OCCCCOc3ccc(/C=C/C(=O)Nc4ccc(F)c(Cl)c4)cc3)ccc12 | 97.6%
12 | Cn1cc(-c2cc(N)n3nc(-c4c[nH]c5ccccc45)cc3n2)c2ccccc21 | -24.5% (active)
13 | CN1CCN(c2ccc(C(=O)/C=C/c3cc(Br)ccc3F)cc2)CC1 | -22.1% (active)
14 | CC12CC[C@@H]3[C@]4(C)COC(c5cn[nH]c5-c5ccc(Br)cc5)O[C@@H]4CC[C@@]3(C)[C@@H]1CC(C1=CCOC1=O)O2 (some centres undefined) | 27.2%
15 | O=c1c(-c2nc(-c3ccccc3)c(-c3ccccc3)[nH]2)coc2ccc(F)cc12 | 54.3%
16 | CC(=O)Nc1cccc(Nc2nccc(N[C@@H](C)c3ccccc3)n2)c1 | 5.18% (active)
17 | O=C(O)CCN1C(=O)/C(=C/C=C/c2ccc([N+](=O)[O-])o2)SC1=S | -11% (active)

Row | Compound | growth
18 | Nc1nc2c(F)c(F)c(F)c(F)c2s1 | 110%
19 | Cc1ccc2c(c1)nc(-c1ccccc1)n2CC(=O)N=Nc1c(O)[nH]c2ccc(Br)cc12 | 7.86% (active)
20 | N#Cc1c(-c2ccc(Br)cc2)nc2n[nH]c(-c3ccc(Br)cc3)c2c1-c1ccc(F)cc1 | 80.4%
21 | CC[C@]12C=CCN3CC[C@]4(C(=C(C(=O)OC)C1)Nc1cc(OC)c([C@@H]5[C@H]6O[C@H]6[C@@]6(CC)CC(C(=O)OC)=C7Nc8cc(O)ccc8[C@@]78CCN5[C@@H]68)cc14)[C@@H]32 | -44.4% (active)
22 | COc1cc(CNC(=O)C[C@H](C)CCC=C(C)C)ccc1OCc1cn(-c2cccc(C(F)(F)F)c2)nn1 | 96.3%
23 | COc1cccc(O)c1/C=C1\SCc2cc3c(OC)cccc3[o+]c21 | 100%
24 | OCC1(CCCc2ccccc2)CCCN(c2nccc3ccccc23)C1 (centres undefined) | 22.7%
25 | COc1ccc(C(=O)/C=C/c2cc(C(F)(F)F)cc(C(F)(F)F)c2)cc1S(N)(=O)=O | 2.43% (active)
26 | COc1cc2c3c(n(CCCN4CCC[C@@H]4CO)c(=O)c2cc1OC)-c1cc2c(cc1C3=O)OCO2 | -15.4% (active)
27 | CCCCN1C(=O)/C(=C\C(=O)c2cc3ccccc3oc2=O)c2ccccc21 | 74.8%
28 | Cc1cc(=O)oc2cc(OCCOc3ccc(/C=C/C(=O)Nc4ccccc4N)cc3)ccc12 | 0.0457% (active)
29 | CC(C)CN1C(=O)/C(=C\C(=O)c2cc3ccccc3oc2=O)c2ccccc21 | 96.1%
30 | CSc1ccc(OCc2nc3ccccc3n2-c2cccc(NS(C)(=O)=O)c2)cc1 | 115% and 105%
31 | C=C1CC[C@@H]2[C@]3(C)COC(c4ccco4)O[C@@H]3CC[C@@]2(C)[C@@H]1C/C=C1/C(=O)OCC1OC(C)=O (some centres undefined) | -5.13% (active)
32 | O=C(NO)c1ccc(Cn2ccc3c(Nc4ccccc4)ncnc32)cc1 | 0.922% (active)
33 | COc1cc2c(c(OC)c1OC)C(=O)CC(c1cccc(NC(=O)c3cccc([N+](=O)[O-])c3)c1)O2 (centres undefined) | 26.1%
34 | CC(C)Sc1nc(NCCc2c[nH]c3ccccc23)c(C#N)c(-c2ccc(F)cc2)n1 | 27%
